± gives the standard deviation.
Test system: MILI (PIWIL2) piRISC loaded with piRNA #1 (26 nt)
Assay: pre-steady-state target cleavage rate (min^-1); guide: piRNA #1 5'p-UGAGGUAGUAGGUUGUAUAGUAUCCA; MIWI and MILI are mouse PIWI proteins and EfPiwi is from a freshwater sponge; tags in brackets are library labels; higher = faster piRNA-guided slicing of the target
Conditions: auxiliary factor: 500 nM mouse GTSF1
In short: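 Cleave-'n-Seq used a transcribed, DNA-blocked target RNA library at 0.1 nM and active affinity-purified piRISC with one synthetic guide at 1 nM, with or without 500 nM GTSF1 partner protein, in HEPES–potassium acetate buffer at 33 °C for 0–8 or 0–960 min. Uncleaved targets were sequenced and normalised to depth and to weakly complementary targets, and three trials were pooled with k3 capped at 0.0001 min^-1. The pre-steady-state cleavage rate was estimated by a burst-and-steady-state fit.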

Sequence | pre-steady-state target cleavage rate
GGAGACCUAACUAUACAACCUACUACACUCA | 0.168 ± 0.028
GGAGGGGAUACUAUACAACCUACUACCUCA | 0.203 ± 0.0091
GGAGACCUAUGAUAACAACCUACAUACCUCA | 0.00403 ± 0.002
GGAGACCUUACAAUACAACCUACAACCUCA | 0.111 ± 0.011
GGAGAGGAUACUAAACAACCUACUUCCUCA | 0.0102 ± 0.0039
GGAGACCUAUCUAUACAAGGAACUACCUCA | 0.0048 ± 0.002
GGAGACCUAUCUAUACAACCUACAUCCUCA | 0.0186 ± 0.0046
GGAGACCUAUGUAUAGAUCCUACUACCUCA | 0.0611 ± 0.0081
GGAGACCUAUGUAUACAACCUACAAGCUCA | 0.0033 ± 0.0026
GGAGACGAUACAAUACAACGUACUACCUCA | 0.0185 ± 0.0029
GGAGACCUUACUAUUCAACCUACAACCUCA | 0.12 ± 0.013
GGAGACCUAUGUAUACAACCUCACUACCUCA | 0.00401 ± 0.0027
GGAGACCUAUGAAUACAACCUACUACCCCA | 0.00425 ± 0.0034
GGAGACCUAUGAAUACAAGCUACUUCCUCA | 0.0166 ± 0.0043
GGAGACCAUACUAUACAACCUAGUACCACA | 0.00768 ± 0.0041
GGAGACCUAUCUAUACAACCUACUACCCA | 0.098 ± 0.019
GGAGACCUAUGAUUACAACCUACUACUUCA | 0.00418 ± 0.0024
GGAGACCUUACUAUACCACCUACUACCUCA | 0.109 ± 0.014
GGAGACCUAUGAUUACAACCUACUACGCUCA | 0.0104 ± 0.0039
GGAGACCUAUCUAAACAACCUACUACGUCA | 0.0213 ± 0.0039
GGAGACCUAACUAUACAAGGUACUACCUCA | 0.0664 ± 0.012
GGAGACCUAUCUAUACAACCUACUACUCUCA | 0.194 ± 0.021
GGAGACCUAUCUAAACAACCAACUACCUCA | 0.00401 ± 0.0024
GGAGACCUAACUAUAGAACCUACUAGCUCA | 0.00426 ± 0.0041
GGAGACGAUACUAUACAACCUACCUACCUCA | 0.131 ± 0.011
GGAGACCAUACUAUACAACGUACUUCCUCA | 0.0304 ± 0.0072
GGAGACCUUAGUAUACAACCUUCUACCUCA | 0.00489 ± 0.0033

Sequence | pre-steady-state target cleavage rate
GGAGACGAUACUUUACAACCUACUAGCUCA | 0.0695 ± 0.013
GGAGUGGAUACUAAACAACCUACUAGCUCA | 0.0437 ± 0.0085
GGAGAGGAUACUAAUACAACCUACUACCUCA | 0.147 ± 0.011
GGAGACCUAACUAAACAACCUACUACCACA | 0.139 ± 0.027
GGAGACCUAUCUUUACUACCUACUACCUCA | 0.0305 ± 0.008
GGAGACCUAUGUAUACAACCUACGACCUCA | 0.0402 ± 0.0075
GGAGACCUAUGAAUACAACCUACUAACUCA | 0.00512 ± 0.0027
GGAGACCUUAUUAUACAACCUACUACCUCA | 0.14 ± 0.011
GGAGACCUUACUAAAGAACCUACUACCUCA | 0.105 ± 0.011
GGAGUGGAUACUAUAGUUCCUACUACCUCA | 0.169 ± 0.0095
GGAGAGGAUACUAUAGAACCUACAACCUCA | 0.00427 ± 0.0024
GGAGUGGAUUCUAUUCAACCUACUACCUCA | 0.165 ± 0.008
GGAGACCUAUGAUAUGAACGUUCUACCUCA | < 0.0001
GGAGAGGAUACAAUAGAACCUACUACCUCA | 0.148 ± 0.012
GGAGACCUAACUAUACAACCUACUAGCCUCA | 0.186 ± 0.035
GGAGACCUAUGUAUACAACGAACUACCUCA | 0.00287 ± 0.002
GGAGACCUAUGUAUACAACCUACUAGCACA | 0.00507 ± 0.0028
GGAGACCUUAGUAUACAACCUACAACCUCA | 0.0865 ± 0.013
GGAGUGGAUACAAUAGAACCUACUACCUCA | 0.163 ± 0.009
GGAGACCAUACUUUACAACCUACUACCACA | 0.226 ± 0.023
GGAGACCUAUGAAAACAUCCUACUACCUCA | 0.00361 ± 0.0024
GGAGACCUAUGAUAACAACGUACUACCUCA | 0.00353 ± 0.0022
GGAGACCUAUCUAUACAUCCUACUUCCUCA | 0.107 ± 0.019
GGAGACCUUACUAUACAACCUACUACACUCA | 0.15 ± 0.022
GGAGACCUAUGAUAACAACCUACUACACUCA | 0.00558 ± 0.0031
GGAGACCUAUGUAUACAACCUACCUACCUCA | 0.0358 ± 0.0076
GGAGACCUAUGAUUACAAGCUACUACCUCA | 0.0262 ± 0.0067

— the supplement of paper PMC10338343
